ELG1 genotoxic – induces genotoxicity in HEK293T cells with luciferase-tagged ELG1 | Potency, µM (series often up to 46 µM), inactives show at the highest dose activity change, positive = activation, most hits filed as activators | HEK293T ELG1-luciferase reporter, luminescence, 16 h | actives 1.3% (n = 330,000) | AID 504466; note: % of control where 0% means no effect; nearly all actives have a fitted effect of over 60% in size
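Screening used a luciferase reporter fused to human ELG1 in HEK293T cells. Luminescence was read on a CCD plate imager after 16 hr exposure and 30 min ONE-Glo incubation.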
NPC1 promoter act – activators of NPC1 promoter | AID 485313 | Huh7 NPC1 promoter luciferase reporter, 24 h | Potency, µM (titrated, usually from 9.22 µM), for inactives: at the highest dose activation, hits mostly activators | actives 2.4% (n = 320,000); note: % of control where 0% means no effect; nearly all actives have a fitted effect of over 60% in size
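In 1536-well qHTS, Huh7 cells harboring an NPC1 promoter–luciferase construct received compound for 24 h; activation was quantified by luminescence following luciferase reagent addition.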
SMN2 splice enh – increases expression of the SMN2 splice variant; Potency, µM (highest dose often 46.1 µM), for the others: at the top dose activity change, positive = activation, hits mostly activators; actives 2.8% (n = 210,000); HEK293 SMN2-luciferase splicing reporter, luminescence, 30-36 h; note: % of control where 0% means no effect; nearly all actives have a fitted effect of over 55% in size
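HEK293 cells carry an SMN2 minigene-luciferase reporter in which exon 7 inclusion puts luciferase in frame. Cells were seeded at 2000 cells/well, attached for 10-12 hours, then exposed to compounds for 30-36 hours at 37C before ONE-Glo luminescence.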
FLuc modulator – counter-screen for miR-21 project: firefly luciferase inhibitors or activators | purified FLuc, Km substrates, luminescence inhibition | actives 6.9% (n = 360,000) | Potency, µM (series often up to 57.5 µM), without a hit: at the highest dose activity change, negative = inhibition, usual class: inhibitors | AID 588342 | P08659;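 note: plate controls were vehicle for no effect and reference inhibitor for full effect; nearly all actives have a fitted effect of over 55% in size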
Target sequence (P08659 whole entry, looked up): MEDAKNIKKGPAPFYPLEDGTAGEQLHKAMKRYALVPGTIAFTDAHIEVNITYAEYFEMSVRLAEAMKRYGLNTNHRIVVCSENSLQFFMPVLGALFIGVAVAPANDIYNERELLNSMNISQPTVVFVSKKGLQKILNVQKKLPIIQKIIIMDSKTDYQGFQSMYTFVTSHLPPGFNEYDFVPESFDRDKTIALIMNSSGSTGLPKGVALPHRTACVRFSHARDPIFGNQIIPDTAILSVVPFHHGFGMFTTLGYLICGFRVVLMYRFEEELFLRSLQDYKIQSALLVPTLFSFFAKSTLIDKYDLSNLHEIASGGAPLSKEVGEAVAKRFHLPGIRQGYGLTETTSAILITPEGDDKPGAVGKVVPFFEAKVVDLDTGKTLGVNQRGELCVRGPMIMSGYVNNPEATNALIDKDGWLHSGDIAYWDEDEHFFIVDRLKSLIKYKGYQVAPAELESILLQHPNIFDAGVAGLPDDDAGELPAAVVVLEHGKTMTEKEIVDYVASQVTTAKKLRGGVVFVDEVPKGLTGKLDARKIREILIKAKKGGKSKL
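Purified P. pyralis luciferase (10nM final) with 10uM D-luciferin and 10uM ATP (Km levels) in 50mM Tris acetate pH 7.5, 10mM Mg acetate, 0.01% Tween-20, 0.05% BSA; qHTS 6-point titration, ~60 µM downward; luminescence read.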
Rab9 prom act – Rab9 promoter activation | Huh7 Rab9 promoter-luciferase reporter, luminescence, 24 h | Potency, µM (top dose mostly 9.22 µM), for inactives: top-dose activation, negative = inhibition, usual class: activators | actives 2.8% (n = 320,000) | AID 485297; note: % of control where 0% means no effect; nearly all actives have a fitted effect of over 60% in size
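Luciferase signal after 10 min detection reagent at ambient indicates Rab9 promoter upregulation; stably transfected Huh7 cells were treated 24 h with compound in DMSO at 37 °C, 5% CO2.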
Active calls of the source: *; ? = inconclusive; · = not tested or not shown; [ ] = remark or other dose. Hits are enriched below; roughly 7.5% of the tested compounds scored in any of these assays. Calls come from the whole dose curve; as a rule, active = well fitted curve in the direction sought with a large enough effect; inconclusive = small, poorly fitted or top-dose-only effect, or another doubt; inactive = no such curve, though single readings can be large; an effect the other way counts as inactive or inconclusive. Potency is the fitted concentration of half-maximal effect.

SMILES	ELG1 genotoxic	NPC1 promoter act	SMN2 splice enh	FLuc modulator	Rab9 prom act
CCCn1cc(S(=O)(=O)c2ccccc2)c(=O)c2cc(F)c(N3CCCCCC3)cc21	·	·	·	-1%	·
Cc1ccc(NC(=O)c2ccc3c(SCC(=O)O)c4c(nc3c2)CCCC4)c(Br)c1	-3%	-6%	·	?	-4%
c1ccc(CN2CCN(c3nc4ccccc4s3)CC2)cc1	9.2µM*	1.4µM*	·	2.7µM*	0.71µM*
Cc1ccc(/C(N)=N/OC(=O)N2CCOCC2)cc1	2%	18%	-23%	?	21%
COc1ccc(/C=C2\SC(N)=NC2=O)cc1	4%	2%	·	15µM*	25%
N#Cc1ccccc1NC(=O)COC(=O)c1ccc2c(c1)OCCO2	6%	1%	6%	19µM*	?
Cc1csc2nc(-c3cccc(NC(=O)c4ccc(S(N)(=O)=O)cc4)c3)cn12	·	·	·	9.5µM*	·
CC(C)(C)c1csc(NC(=O)c2cccs2)n1	?	3.2µM*	·	11µM*	3.5µM*
Cc1cc(NC(=S)NC(=O)C2CC2)ccc1Br	4%	-13%	·	24µM*	22%
COC(=O)/C=C1\S/C(=N/N=C/c2ccc(Cl)cc2)NC1=O	-1%	-3%	·	11µM*	-2%
COc1cccc(-c2cc(C(=O)NC3CCCC3)no2)c1	1.8µM*	1.4µM*	11µM*	4.3µM*	0.63µM*
CC1CCCC(C)N1C(=O)c1cc(-c2ccc(Cl)c(Cl)c2)on1 (stereo unspecified)	13%	?	27%	12µM*	?
Cc1ccc(C(=O)Cn2ncsc2=N)cc1	?	18%	5%	-16%	19%
Cc1cccc(-n2ncc3c(N(CCO)CCO)ncnc32)c1	?	3.2µM*	14µM*	15µM*	3.5µM*
Oc1c(Br)cc(Br)cc1CN(Cc1cc(Br)cc(Br)c1O)C1CCCCC1	·	·	-5%[9.22 µM]	·	·
COc1cc(C)ccc1OCc1cc(C(=O)N(Cc2nccn2C)C(C)C)no1	?	2.5µM*	·	11µM*	2.2µM*
O=C(Nc1ccccc1)c1ccc(-c2ccccc2Cl)o1	?	29%	?	6µM*	?
Cn1/c(=N/N=C/c2ccccn2)sc2ccccc21	?	2.2µM*	16µM*	3.8µM*	1.1µM*
O=C(Nc1nnc(C(F)(F)F)s1)c1cccnc1	12%	?	11µM*	12µM*	4.5µM*
COC(=O)c1ccc(C(NC(=O)OCc2ccccc2)/C(F)=C/[C@@H](C)C(=O)N[C@@H](CO)Cc2ccccc2)cc1 (stereo partly specified)	·	·	-10%	·	·
Cc1c(O)ccc(-c2n[nH]c(C(=O)O)c2-c2nc3ccccc3s2)c1O	13%	0%	·	17µM*	16%
CCOc1cc2sc(N3CCC(C(=O)Nc4ccccc4C(=O)OC)CC3)nc2cc1Br	·	·	8%	-2%	·
Cc1cccc(CCn2c(=O)c3ccccc3n(Cc3ccccc3C)c2=O)c1	·	·	-12%	-16%	·
CCc1ccc(S(=O)(=O)Nc2cc(-c3cn4ccccc4n3)ccc2C)cc1	·	·	9%	?	·
O=c1cc(-c2ccccc2Cl)oc2c(Br)ccc(O)c12	?	?	10µM*	12µM*	3.5µM*
SMILES	ELG1 genotoxic	NPC1 promoter act	SMN2 splice enh	FLuc modulator	Rab9 prom act
Cc1[nH]n(-c2ccccc2)c(=O)c1N=Nc1ccccc1	?	?	14µM*	4.8µM*	?
Cc1nc(CCNC(=O)c2cccs2)cs1	5%	-1%	12%	-17%	-1%
Cc1ccc(NC(=O)c2cc(C)n(-c3cccc(C)c3)c2C)cc1	?	15%	27%	1.5µM*	?
Cc1ccc2c(=O)cc(CSc3ncn[nH]3)[nH]c2c1C	·	·	·	-12%	·
COc1ccc2c(c1)O/C(=C\c1ccco1)C2=O	?	4.5µM*	·	0.6µM*	4µM*
Cc1ccc(S(=O)(=O)NCC(=O)OCC(=O)NC2CCCCC2)cc1	-2%	·	·	·	·
Cc1ccc2nc(NC(=O)COC(=O)c3cccnc3)sc2c1	20%	·	·	·	·
O=C(c1ccco1)N1CCN(c2ccc(N3CCCCC3)nn2)CC1	?	?	·	24µM*	3.2µM*
